Test [1] can be described thus: Wnt pathway potentiators raising nuclear beta-catenin – imaging, WNT3A-conditioned medium, mouse C2C12, NPC library, primary screen (AID 1117326; in the data active means nuclear beta-catenin stimulation mostly above about 4.2%, no sharp cut-off; inactive means mostly below about 10%). To be noted: stronger effect = higher value.
Test [2] is described as follows: stimulators of insulin release from INS-1E, primary screen, cell-based, 5 mM glucose, NPC library (AID 1117329;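 active means compound raises insulin release from rat beta cells at 5 mM glucose, no numeric limit stated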). Conditions: rat INS-1E insulin secretion, at 10 µM, stronger effect = higher value.
The nature of test [3]: growth inhibition of GSK3B-pretreated HCT116 cells – cell-based, CellTiter-Glo, 0.2 to 20 µM (AID 1117336;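 active means compounds lowering colon cancer cell viability after pretreatment blocking the GSK3B kinase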). Conditions: HCT116 viability after GSK3B inhibitor, at 20 µM, stronger effect = higher value.
Test [4] can be described thus: inhibition of endothelial tube formation, primary screen, imaging, VEGF stimulated, CD31 staining, tube area, NPC library (AID 1117340;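 active means compound that reduces growth-factor-driven endothelial tube area in a mixed cell culture, no cutoff stated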). To be noted: VEGF-stimulated ADSC/ECFC co-culture, at 10 µM, stronger effect = higher value.
Test [5] can be described thus: GLP1 release stimulators, primary, NCI-H716, NPC library (AID 1117341;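 active means compound raises GLP1 secretion from the human gut endocrine cells, with no numeric limit stated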). Conditions: NCI-H716 cells, at 10 µM, stronger effect = higher value.
Test [6] can be described thus: HCT116 colon cancer cell growth inhibition, primary screen, CellTiter-Glo luminescence, NPC library (AID 1117342;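 active means compounds that lower survival of HCT116 colon cancer cells in the luminescence readout, no numeric limit stated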). Conditions: at 20 µM (top of the series). On the technique in general: Cellular ATP, detected with luciferase, serves as a proxy for viable cell number.
The nature of test [7]: reduced SW480 viability measured with CellTiter-Glo, NPC library, primary (AID 1117343;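 active means compounds that lower viability of the colon cancer cells in the luminescence readout, with no numeric limit stated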). Conditions: CellTiter-Glo luminescence; at 20 µM (top of the series).
A short description of test [8]: NPC library primary testing for decreased DLD-1 cell viability via CellTiter-Glo (AID 1117346;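 active means compounds that lower survival of DLD-1 colon cancer cells in the luminescence readout, no cutoff given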). Conditions: DLD-1 viability, CellTiter-Glo luminescence; at 20 µM (top of the series).
The target in test [9] is 6-phosphogluconate dehydrogenase, decarboxylating (Homo sapiens) (UniProt P52209). The test can be described thus: inhibition of human phosphogluconate dehydrogenase – biochemical, recombinant enzyme, NADPH absorbance, primary screen (AID 1159550;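 active means at least 20% inhibition of 6-phosphogluconate dehydrogenase activity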). Conditions: recombinant 6PGD, NADPH absorbance 341 nm; at 10 µM; stronger effect = higher value.
Sequence of 6-phosphogluconate dehydrogenase, decarboxylating (Homo sapiens) (P52209 whole entry, looked up): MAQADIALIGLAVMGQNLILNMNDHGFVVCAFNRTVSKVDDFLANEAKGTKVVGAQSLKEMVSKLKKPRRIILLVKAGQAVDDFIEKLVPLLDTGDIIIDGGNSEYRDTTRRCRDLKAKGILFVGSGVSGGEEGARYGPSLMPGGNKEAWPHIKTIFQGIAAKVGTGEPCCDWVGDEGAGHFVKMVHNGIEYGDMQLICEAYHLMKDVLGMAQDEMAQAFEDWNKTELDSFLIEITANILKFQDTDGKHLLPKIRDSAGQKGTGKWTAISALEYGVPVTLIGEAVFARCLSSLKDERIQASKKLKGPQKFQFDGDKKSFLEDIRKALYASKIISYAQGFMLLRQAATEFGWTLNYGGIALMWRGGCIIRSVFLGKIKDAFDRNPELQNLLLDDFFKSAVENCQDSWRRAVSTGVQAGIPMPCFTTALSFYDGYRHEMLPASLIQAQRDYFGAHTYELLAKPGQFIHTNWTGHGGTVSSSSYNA
Test [10] in a line: modulation of C. elegans fzo-1 (AID 1259413; call rule not given here;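 further: fzo-1 mutant C. elegans worms in liquid wells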). To be noted: C. elegans fzo-1 modulator screen, mean read-out; stronger effect = higher value.
Test [11] is described as follows: EMT-state selective cytotoxicity in co-culture – imaging, PC-3E GFP, TEM4-18 mCherry, primary screen (AID 1345086;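 active means compounds killing one labelled cell type while sparing the other, by normalised counts and ratio limits, not self-fluorescent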;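 on all read-outs here: cells exposed to compound for 72 h before imaging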;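 on red/green cell ratio (normalised): normalised mesenchymal count divided by normalised epithelial count so high means epithelial killing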). To be noted: PC-3E GFP / TEM4-18 mCherry co-culture, imaging cell counts, at 1 µM; for red/green cell ratio (normalised): actives lie on both sides, counts scaled to control wells, 1 = unselective.
Test [12] in a line: MELAS cybrid and Rieske KO viability enhancers – cell-based, MELAS cybrids, Rieske KO mouse fibroblasts, CellTiter-Glo, primary screen (AID 1508586;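 active means mean z-score across replicates of 1.96 or higher in either the MELAS or the Rieske mutant cell line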;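 further: z relative to plate mean and SD of compound and empty wells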). To be noted: low glucose.
The target in test [13] is NAD(+) hydrolase SARM1 (Homo sapiens) (UniProt Q6SZW1). Briefly: blocking NAD cleavage by SARM1 SAM-TIR – cell lysate, NAD-Glo luminescence (AID 1508614;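 active means compound whose remaining NAD level is above about 45 nM, limit read from the data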). To be noted: SAM-TIR HEK293T lysate NADase, at 1 µM, stronger effect = higher value.
Sequence of NAD(+) hydrolase SARM1 (Homo sapiens) (Q6SZW1 whole entry, looked up, the tested form may be a part): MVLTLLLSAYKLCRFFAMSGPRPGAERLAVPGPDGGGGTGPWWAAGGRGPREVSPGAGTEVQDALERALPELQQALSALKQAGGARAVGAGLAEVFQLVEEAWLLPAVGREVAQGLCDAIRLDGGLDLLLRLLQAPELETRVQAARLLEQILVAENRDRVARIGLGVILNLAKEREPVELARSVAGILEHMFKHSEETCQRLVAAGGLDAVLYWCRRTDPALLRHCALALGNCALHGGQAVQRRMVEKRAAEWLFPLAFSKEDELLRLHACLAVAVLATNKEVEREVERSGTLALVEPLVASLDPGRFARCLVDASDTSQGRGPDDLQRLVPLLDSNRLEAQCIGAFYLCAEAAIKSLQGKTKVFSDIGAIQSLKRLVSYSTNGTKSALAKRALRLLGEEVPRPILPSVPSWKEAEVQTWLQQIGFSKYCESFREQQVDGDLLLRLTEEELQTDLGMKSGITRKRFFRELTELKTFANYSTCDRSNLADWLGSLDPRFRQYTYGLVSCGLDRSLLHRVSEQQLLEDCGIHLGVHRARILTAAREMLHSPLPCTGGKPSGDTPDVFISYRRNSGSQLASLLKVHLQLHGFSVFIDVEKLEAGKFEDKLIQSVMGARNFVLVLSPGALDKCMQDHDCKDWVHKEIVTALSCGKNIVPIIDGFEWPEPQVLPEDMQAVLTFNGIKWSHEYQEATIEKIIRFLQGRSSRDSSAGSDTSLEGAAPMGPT
Test [14] addresses Mitogen-activated protein kinase 7 (Homo sapiens) (UniProt Q13164). The test can be described thus: Gal4-ERK5 driven luciferase induction – cell-based, HTS, primary screen (AID 1508626;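 active means luciferase signal above three times the same-plate solvent-only control wells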;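 further: luciferase driven by Gal4-ERK5 fusion binding five Gal4 sites before minimal TATA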). Conditions: HeLa Gal4-ERK5 transactivation, 18 h, at 5 µM, stronger effect = higher value.
For a further test, the system named is F380Y. The test can be described thus: BK channel mutant inhibitors and activators – cell-based, U2OS BacMam, thallium flux, beta subunits, selectivity assay, profiling panel (AID 1259406).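 Further: initial slope of Thallos dye fluorescence rise after thallium is added; log ratio against the mean of 0.3% DMSO vehicle wells on the same plate.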 Conditions: U2OS BacMam BK variants, at 30 µM.
The test system of another test is F380Y/beta1. Described as above. To be noted: U2OS BacMam BK variants, at 30 µM.
A further test has as its system F380Y/beta2Delta. The test is described as above. To be noted: U2OS BacMam BK variants, at 30 µM.
The test system of another test is F380Y/beta4. Described as above. Conditions: U2OS BacMam BK variants, at 30 µM.
Test [15] deals with Calcium-activated potassium channel subunit alpha-1 (Homo sapiens) + Leucine-rich repeat-containing protein 26 (Homo sapiens) (UniProt Q12791+Q2I0M4). The test is described as above. To be noted: U2OS BacMam BK variants, F380Y/Slo1WT/gamma1, at 30 µM.
Sequence of Calcium-activated potassium channel subunit alpha-1 (Homo sapiens) + Leucine-rich repeat-containing protein 26 (Homo sapiens) (Q2I0M4 whole entry, looked up, one chain of several): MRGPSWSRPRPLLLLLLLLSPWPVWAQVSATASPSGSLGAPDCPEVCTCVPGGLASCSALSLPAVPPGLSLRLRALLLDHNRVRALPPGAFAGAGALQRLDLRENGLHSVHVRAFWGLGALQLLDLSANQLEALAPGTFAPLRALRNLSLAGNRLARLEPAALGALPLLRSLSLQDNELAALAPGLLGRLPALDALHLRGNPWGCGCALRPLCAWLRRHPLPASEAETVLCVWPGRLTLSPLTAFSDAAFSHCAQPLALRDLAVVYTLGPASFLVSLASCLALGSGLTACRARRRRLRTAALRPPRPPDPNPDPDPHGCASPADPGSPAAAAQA
The mark [16] stands for this setting: measured here: epithelial PC-3E GFP cell survival.
The mark [17] stands for this setting: measured here: mesenchymal TEM4-18 mCherry cell survival.
[18] abbreviates: MELAS cybrid survival, CellTiter-Glo 48 h, stronger effect = higher value.
Where [19] appears, read: Rieske KO mouse fibroblast survival, CellTiter-Glo 72 h.

Several values for one entry are separate records, joined by “and”; a condition that tells them apart may be missing. Identical values can stand only once. A structure can be active in one record and inactive in another. Activity calls are given as the source filed them.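 How the source made its calls, unless noted: active means thallium flux through the channel raised or lowered by more than 3 SD from vehicle-only wells, actives on both sides; inactive means the rest.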

As a reminder, the inhibition is the drop in the measured response relative to a control, in per cent.

Sequence of Mitogen-activated protein kinase 7 (Homo sapiens) (Q13164 whole entry, looked up, the tested form may be a part): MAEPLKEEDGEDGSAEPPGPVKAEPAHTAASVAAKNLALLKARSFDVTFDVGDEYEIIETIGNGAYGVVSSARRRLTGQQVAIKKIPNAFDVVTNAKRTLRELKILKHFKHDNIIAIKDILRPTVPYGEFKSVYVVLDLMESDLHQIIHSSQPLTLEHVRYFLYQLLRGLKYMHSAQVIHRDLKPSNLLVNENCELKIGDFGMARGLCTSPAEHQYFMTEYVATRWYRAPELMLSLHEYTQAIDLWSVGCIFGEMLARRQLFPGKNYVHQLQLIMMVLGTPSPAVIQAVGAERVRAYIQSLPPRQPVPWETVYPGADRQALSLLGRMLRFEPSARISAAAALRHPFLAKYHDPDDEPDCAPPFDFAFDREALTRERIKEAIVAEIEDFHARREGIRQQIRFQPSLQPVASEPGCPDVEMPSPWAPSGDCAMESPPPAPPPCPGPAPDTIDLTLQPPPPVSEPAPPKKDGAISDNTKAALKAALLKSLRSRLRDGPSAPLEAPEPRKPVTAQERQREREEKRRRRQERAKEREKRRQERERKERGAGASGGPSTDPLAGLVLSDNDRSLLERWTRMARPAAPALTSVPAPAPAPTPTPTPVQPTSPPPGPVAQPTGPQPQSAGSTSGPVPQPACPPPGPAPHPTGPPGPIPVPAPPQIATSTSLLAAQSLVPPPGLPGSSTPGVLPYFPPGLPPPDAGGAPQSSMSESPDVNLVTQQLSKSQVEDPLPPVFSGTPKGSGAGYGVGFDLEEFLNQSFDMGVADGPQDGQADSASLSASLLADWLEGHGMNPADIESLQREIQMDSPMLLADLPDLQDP

On to `NC(=O)N1c2ccccc2C=Cc2ccccc21`, for which the nuclear beta-catenin stimulation is 1% (inactive) in [1] (at 10 µM) and 0.9% in [1] (stimulation, at 2 µM). For the same compound, the insulin secretion stimulation in test [2] is -1.9% (inactive). Also, the viability decrease in [3] is -2.95% (inactive). Further, the tube area decrease in test [4] is 0.8% (inactive). For the same compound, the GLP1 secretion stimulation in test [5] is 4.4% (inactive). Also, the inhibition of viability in test [6] is -18.7% (inactive). Besides, the viability decrease (inhibition) is 20.2% (inactive) in test [7] and -3.3% (inactive) in [8]. In addition, the inhibition in [9] is 4.77% (inactive). Also, in test [10], the mean signal was 259 (inactive). The red/green cell ratio (normalised) in test [11] was 0.88 (inactive). Also, the results for the normalised cell number in test [11] (setting [16]) and in [11] (setting [17]) were 1.19 and 1.04, respectively. In addition, the z-score in [12] (setting [18]) is 2.18 (active) and 0.491 (inactive) and -0.759 (inactive); in test [12] (setting [19]) it was -0.583 and -0.0689 and -0.563. Further, the remaining NAD in [13] is 10 nM (inactive). Moreover, the luciferase signal in test [14] is 36 AU (inactive). The log fold change Tl+ flux in the test on F380Y is -0.0389 (inactive); with F380Y/beta1, -0.00275 (inactive); with F380Y/beta2Delta, -0.0114 (inactive); with F380Y/beta4 it was -0.00351 (inactive); in test [15] it was -0.0331 (inactive).
As for `Cc1nc2ccccn2c(=O)c1CCN1CCC(C(=O)c2ccc(F)cc2)CC1`, the nuclear beta-catenin stimulation in [1] (at 10 µM) is -0.7% (inactive); in test [1] (stimulation, at 2 µM), -2.4%. Besides, the insulin secretion stimulation in [2] is 3.35% (inactive). Further, the viability decrease in test [3] was 24.3% (inactive). For the same compound, the tube area decrease in [4] is 6% (inactive). The GLP1 secretion stimulation in test [5] is 10.6% (inactive). In addition, the inhibition of viability in test [6] is 67.9% (active). The viability decrease (inhibition) in test [7] is 30.7% (inactive); in test [8], 11.5% (inactive). The inhibition in test [9] was 0.157% (inactive). For the same compound, the mean signal in [10] is 234 (inactive). Besides, the red/green cell ratio (normalised) in test [11] is 1.29 (inactive). Further, the normalised cell number in [11] (setting [16]) was 0.87; in test [11] (setting [17]), 1.12. Besides, the figures for the z-score in test [12] (setting [18]) and in test [12] (setting [19]) were -0.0109 (inactive) and -0.116, respectively. In test [13], the remaining NAD was 10 nM (inactive). For the same compound, the luciferase signal in test [14] is 52 AU (inactive). For the same compound, the log fold change Tl+ flux with F380Y was 0.00566 (inactive); in the test with F380Y/beta1, 0.0396 (inactive); with F380Y/beta2Delta it was -0.00369 (inactive); in the test on F380Y/beta4 it was 0.0319 (inactive); in test [15] it was -0.0679 (inactive).
Regarding `CCOC(=O)[C@H](CCc1ccccc1)N[C@@H](C)C(=O)N1Cc2ccccc2C[C@H]1C(=O)O`, the nuclear beta-catenin stimulation in [1] (at 10 µM) was 2.5% (inactive); in test [1] (stimulation, at 2 µM), 0.3%. Also, in [2], the insulin secretion stimulation is 0.7% (inactive). Moreover, the viability decrease in [3] was -30.1% (inactive). For the same compound, in test [4], the tube area decrease was -10% (inactive). In addition, in [5], the GLP1 secretion stimulation is 2.9% (inactive). For the same compound, the inhibition of viability in [6] was 3.6% (inactive). Further, the results for the viability decrease (inhibition) in [7] and in test [8] were 28.5% (inactive) and 6% (inactive), respectively. Further, in test [9], the inhibition was -10.1% (inactive). Moreover, in test [10], the mean signal is 206 (inactive). Besides, the red/green cell ratio (normalised) in test [11] is 0.95 (inactive). Also, the normalised cell number came out at 1.17 in test [11] (setting [16]) and 1.12 in [11] (setting [17]). The z-score in test [12] (setting [18]) is 0.64 (inactive) and 0.208 (inactive); in test [12] (setting [19]), -0.486 and -0.81. The remaining NAD in test [13] is 10 nM (inactive). Also, the luciferase signal in test [14] was 64 AU (inactive). The log fold change Tl+ flux with F380Y is 0.032 (inactive); in the test on F380Y/beta1, -0.0839 (inactive); in the test with F380Y/beta2Delta, 0.0255 (inactive); in the test on F380Y/beta4 it was -0.00668 (inactive); in test [15] it was 0.0143 (inactive).

(Values after PubChem BioAssay.)
